Each structure is given as a SMILES string. Activity calls are given as the source filed them. Rule for the calls: active = hit-call score of the fitted dose curve at least 0.9, where 1 is the maximum; inactive = score below 0.9.

The test is described as follows: ATG_E_Box_CIS: Attagene CIS-FACTORIAL HepG2 Assay for human Enhancer Box (E-box) (AID 2282936). To be noted: HepG2 E-box cis-reporter transcription, actives raise or lower the signal. On the procedure: ATG_CIS is a cell-based, multiplexed-readout assay that uses HepG2, a human liver cell line, with measurements taken at 24 hours after chemical dosing in a 24-well plate.ATG_E_Box_CIS is one of 52 assay component(s) measured or calculated from the ATG_CIS assay. It is designed to make measurements of mRNA induction, a form of inducible reporter, as detected with fluorescence intensity signals by Reverse transcription polymerase chain reaction (RT-PCR) and Capillary electrophoresis technology.Data from the assay component ATG_E_Box_CIS was analyzed into 1 assay endpoint. This assay endpoint, ATG_E_Box_CIS, was analyzed with bidirectional fitting relative to DMSO as the negative control and baseline of activity. Using a type of inducible reporter, measures of mRNA for gain or loss-of-signal activity can be used to understand the reporter gene at the transcription factor-level as they relate to the gene USF1. Furthermore, this assay endpoint can be referred to as a primary readout, because this assay has produced multiple assay endpoints where this one serves a reporter gene function. To generalize the intended target to other relatable targets, this assay endpoint is annotated to the dna binding intended target family, where the subfamily is basic helix-loop-helix protein.
Human liver HepG2 cells are transiently transfected with multiple reporter transcription units (MRTUs) in 6-well plates using FuGene 6 reagent (Roche; 3 ml FuGene/1 mg DNA). The MRTU constructs are regulated by a cis-regulating element (promoter). […] A major difference between the CIS and TRANS system is that in CIS activities of endogenous TFs are measured, whereas the TRANS assay evaluates changes in activities of exogenous, chimeric NR-Gal4 proteins. […] At the end of 24 hour incubation, total RNA was isolated using TriZol reagent (Invitrogen). The isolated RNA is then reverse-transcribed using oligo(dT) primer and Mo-MLV reverse transcriptase (Invitrogen) with DNAse I (Ambion) treatment for 30 min. The one-tenth of the produced cDNA was amplified by PCR using Taq DNA polymerase (Invitrogen) and two reporter sequence-specific primers. The PCR products were fluorescently labeled by primer extension with 6-arboxyfluorescein (6-FAM) 5'-labeled reporter sequence-specific primer (2 min at 95 C, 20 s at 68 C and 10 min at 72 C) and these products were digested with 5U of HpaI (New England Biolabs) for 2h at 37 C. The fragments were purified using Qiaquick PCR columns (Qiagen), analyzed on an ABI 3130xL genetic analyzer (Applied Biosystems) with peak positions identified by using a set of X-rhodamine (ROX)-labeled MapMarker1000 molecular weight standards (BioVentures). The raw capillary electrophoresis data was processed using Attagraph software (Attagene).
In the case of `NC(N)=S`, the outcome was inactive. For `CCCc1ccc(O)cc1`, the outcome was inactive. On the same count and under the same terms, the value for `O=S(=O)(O)CCCN1CCOCC1` was “inactive”. Same read-out and setting: the value for `O=C(O)c1ccc(C(=O)O)c(C(=O)O)c1` was “inactive”; that for `c1ccc(Sc2ccccc2)cc1` was “inactive”. Still for that read-out and setting: the value for `CC1=C(C=O)C(C)(C)CCC1` was “inactive”; that for `CCCCCCC(C)O` (stereo not given) was “inactive”; that for `CCOC(=O)C(=O)OCC` was “inactive”. In the case of `CCC(C)(C)c1cc(O)c(C(C)(C)CC)cc1O`, the outcome was inactive. Take `CCCCCCCCOC(C)=O`: the outcome was inactive. On the same count and under the same terms, as for `CC1=CC[C@@H](C(C)(C)O)CC1`, the entry is “inactive”; as for `CC(C)COC(=O)c1ccccc1`, “inactive”; as for `O=C(O)c1cc2ccccc2cc1O`, “inactive”. Still for that read-out and setting: as for `CC1COC(=O)O1` (stereo not given), the entry is “inactive”; as for `CC(=O)OC(C)(C)C`, “inactive”. The same measure, in the same setting: as for `O=S1(=O)CC=CC1`, the entry is “inactive”; as for `CC(C)N(c1ccccc1)C(C)C`, “inactive”; as for `O=C(O)c1ccco1`, “inactive”. Turning to `O=C(C=Cc1ccccc1)OCCCc1ccccc1`, the result was inactive. The same measure, in the same setting: the value for `OCCN1CCOCC1` was “inactive”. Still for that read-out and setting: as for `[O-]/[N+](=N\O)c1ccccc1`, the entry is “inactive”; as for `N#CCCCC(C#N)CCC#N` (stereo not given), “inactive”; as for `Cc1cc(O)c2c(c1)C(=O)c1cc(O)cc(O)c1C2=O`, “inactive”. Still for that read-out and setting: as for `C=CC(C)(CCC=C(C)C)OC(=O)CC` (stereo not given), the entry is “inactive”; as for `CCC(=O)OC/C=C(\C)CCC=C(C)C`, “inactive”. For the compound `CC(C)(CO)CO`, the outcome was inactive. Same read-out and setting: the value for `C=C(C)C(=O)OCCC(C)OC(=O)C(=C)C` (stereo not given) was “inactive”; that for `FC(F)(F)c1ccc(Cl)c(Cl)c1` was “inactive”; that for `CCCCOCCOC(=O)c1ccccc1C(=O)OCCOCCCC` was “inactive”.

With `CC/C=C\CCCCO`, the outcome was inactive. With `CCCCCCOc1ccc(O)cc1`, the result was inactive. The same measure, in the same setting: the value for `CC(C)(C)c1cc(CCC(=O)OCCSCCOC(=O)CCc2cc(C(C)(C)C)c(O)c(C(C)(C)C)c2)cc(C(C)(C)C)c1O` was “inactive”; that for `[Cu+]` was “inactive”.

For the compound `O=C1CCCCCCCCCCCC(=O)OCCO1`, the outcome was inactive. Same read-out and setting: as for `CC(C)C(=O)OCC=Cc1ccccc1`, the entry is “inactive”. The term AC50 denotes the concentration at which the activity in the assay is half-maximal. On to `Cc1cc(O)c(C)c(C)c1O`, for which the half-maximal activity concentration (AC50) is 37.6 µM (active). For `CC/C(=C(\c1ccccc1)c1ccc(OCCN(C)C)cc1)c1ccccc1`, the result was inactive.

For the compound `CCCCCCCCCO`, the outcome was inactive. On the same count and under the same terms, the value for `CC(CO)(CO)[N+](=O)[O-]` was “inactive”. Still for that read-out and setting: as for `Cc1cccc(O)c1`, the entry is “inactive”.

For the origin of these results see PubChem BioAssay (EPA / NIEHS).
